Each structure is given as a SMILES string. Structures can show the parent of a compound that is named as a salt.

The subject of the first experiment is A431. Briefly: whole-cell filipin (free cholesterol) integrated intensity, Z-score; higher = more cholesterol staining. The following applies: compound concentration in added solution (µM; 5 µl added to 20 µl cells): 10; 18 h. An outline of the steps: (§1)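 Each value is a Z-score normalised in AcuityXpress from per-cell integrated LBPA or filipin intensity, taken over the whole cell or within LBPA endosomes. Duplicate 384-well imaging plates held 5 µl of 10 µM compound solution, onto which 3,500 HeLa MZ or A431 cells in 20 µl were seeded per well. After 18 h the cells were fixed in 4% PFA, stained with 6C4 anti-LBPA antibody, filipin, propidium iodide and CellTracker green, imaged four times per well at 20× and segmented in MetaXpress.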
In the case of `CCCNCC(O)COc1ccccc1C(=O)CCc1ccccc1` (stereo not given) [Propafenone hydrochloride], the “whole-cell filipin (z-score)” value is 2.04.
Same read-out and setting: with `C#C[C@]1(OC(C)=O)CC[C@H]2[C@@H]3CCC4=CC(=NO)CC[C@@H]4[C@H]3CC[C@@]21CC` (mixture of isomers) [Norgestimate] the figure was 0.197.
As for `CN1C(C)(C)CCCC1(C)C` [Pempidine tartrate], the “whole-cell filipin (z-score)” value was -0.191.
On the same count and under the same terms, with `Cc1cn([C@H]2C[C@H](N=[N+]=[N-])[C@@H](CO)O2)c(=O)[nH]c1=O` [Zidovudine, AZT] the figure was -0.904.
On the same count and under the same terms, then `CC(=O)[C@H]1CC[C@H]2[C@@H]3C[C@H](C)C4=CC(=O)CC[C@]4(C)[C@H]3[C@@H](O)C[C@]12C` [Medrysone], with 0.12.
Same read-out and setting: then `C[C@@H](c1ncncc1F)[C@](O)(Cn1cncn1)c1ccc(F)cc1F` [Voriconazole], with -0.573; and `O=C(O)c1cc(/N=N/c2ccc(S(=O)(=O)Nc3ccccn3)cc2)ccc1O` [Sulfasalazine], with 0.0767.
Take `C[C@@](Cc1ccc(O)c(O)c1)(NN)C(=O)O` [Carbidopa]: the “whole-cell filipin (z-score)” value was -0.771.
Take `CCN(CC)CCNc1ccc(CO)c2sc3ccccc3c(=O)c12` [Hycanthone]: the “whole-cell filipin (z-score)” value came out at 2.31.
Still for that read-out and setting: with `CC(CN(C)C)CN1c2ccccc2Sc2ccccc21` (stereo not given) [Trimeprazine tartrate] the figure was 1.36.
On to `COC(=O)Nc1nc2cc([S+]([O-])c3ccccc3)ccc2[nH]1` (stereo not given) [Oxfendazol], for which the “whole-cell filipin (z-score)” value was -0.236.
For `Clc1cc(Cl)c(OCC#CI)cc1Cl` [Haloprogin], the “whole-cell filipin (z-score)” value was -0.945.
With `CNCCCC12CCC(c3ccccc31)c1ccccc12` [Maprotiline hydrochloride], the “whole-cell filipin (z-score)” value was found to be 1.09.
With `CCC[C@H](N[C@@H](C)C(=O)N1[C@H](C(=O)O)C[C@@H]2CCCC[C@@H]21)C(=O)OCC` [Perindopril], the “whole-cell filipin (z-score)” value turned out to be 0.0463.
Same read-out and setting: then `CN1[C@@H]2CC[C@H]1C[C@@H](OC(=O)c1c[nH]c3ccccc13)C2` [Tropisetron HCl], with -0.234; and `COc1cc([C@@H]2c3cc4c(cc3[C@@H](O[C@@H]3O[C@@H]5CO[C@@H](C)O[C@H]5[C@H](O)[C@H]3O)[C@H]3COC(=O)[C@H]23)OCO4)cc(OC)c1O` [Etoposide], with 2.27; and `Nc1nc2n[nH]nc2c(=O)[nH]1` [Azaguanine-8], with -1.15.
Same read-out and setting: then `Cc1cc2c(s1)Nc1ccccc1N=C2N1CCN(C)CC1` [Olanzapine], with 0.197; and `N=C(N)c1ccc(OCCCCCOc2ccc(C(=N)N)cc2)cc1` [Pentamidine isethionate], with -0.429; and `O=c1[nH]cc(F)c(=O)[nH]1` [5-fluorouracil], with 0.716.
The same measure, in the same setting: with `CC(C)NNC(=O)c1ccncc1` [Iproniazide phosphate] the figure was -0.562; with `CC(=O)c1ccc2c(c1)N(CCCN1CCC(CCO)CC1)c1ccccc1S2` [Piperacetazine], 2.51.
On to `CC(C(=O)O)c1ccc(C(=O)c2cccs2)cc1` (stereo not given) [Suprofen], for which the “whole-cell filipin (z-score)” value is 0.0494.
For the compound `CCOC(=O)[N-]c1c[n+](N2CCOCC2)no1` [Molsidomine], the “whole-cell filipin (z-score)” value is -0.59.
Consider `CN(Cc1cnc2nc(N)nc(N)c2n1)c1ccc(C(=O)N[C@@H](CCC(=O)O)C(=O)O)cc1` [Methotrexate], for which the “whole-cell filipin (z-score)” value came to 0.354.
As for `O=C(CCCCCCC(=O)Nc1ccccc1)NO` [Vorinostat], the “whole-cell filipin (z-score)” value was 1.83.
The same measure, in the same setting: then `COc1ccccc1N1CCN(CCCNc2cc(=O)n(C)c(=O)n2C)CC1` [Urapidil hydrochloride], with -0.315.
Regarding `Cc1c(N)c(=O)n(-c2ccccc2)n1C` [Ampyrone], the “whole-cell filipin (z-score)” value was -0.998.
`CCCC1C(=O)N2C(N(C)C)=Nc3ccc(C)cc3N2C1=O` (stereo not given) [Azapropazone]: the “whole-cell filipin (z-score)” value turned out to be 0.0445.
Take `NC(Cc1cc(I)c(Oc2cc(I)c(O)c(I)c2)c(I)c1)C(=O)O` (stereo not given) [Thyroxine (L)]: the “whole-cell filipin (z-score)” value was -1.1.
Turning to `COC(=O)Nc1nc2cc(C(=O)c3ccc(F)cc3)ccc2[nH]1` [Flubendazol], the “whole-cell filipin (z-score)” value was -0.303.

The subject of the next experiment is HeLa MZ. The experiment is described as above. The following applies: compound concentration in added solution (µM; 5 µl added to 20 µl cells): 10; 18 h. The method, boiled down:
as §1
As to `CCCNCC(O)COc1ccccc1C(=O)CCc1ccccc1` (stereo not given) [Propafenone hydrochloride], the “whole-cell filipin (z-score)” value was 1.83.
As for `C#C[C@]1(OC(C)=O)CC[C@H]2[C@@H]3CCC4=CC(=NO)CC[C@@H]4[C@H]3CC[C@@]21CC` (mixture of isomers) [Norgestimate], the “whole-cell filipin (z-score)” value worked out at 0.173.
With `Cc1cn([C@H]2C[C@H](N=[N+]=[N-])[C@@H](CO)O2)c(=O)[nH]c1=O` [Zidovudine, AZT], the “whole-cell filipin (z-score)” value stood at 0.114.
On the same count and under the same terms, with `CC(=O)[C@H]1CC[C@H]2[C@@H]3C[C@H](C)C4=CC(=O)CC[C@]4(C)[C@H]3[C@@H](O)C[C@]12C` [Medrysone] the figure was 0.163.
Turning to `C[C@@H](c1ncncc1F)[C@](O)(Cn1cncn1)c1ccc(F)cc1F` [Voriconazole], the “whole-cell filipin (z-score)” value is -0.527.
The same measure, in the same setting: with `O=C(O)c1cc(/N=N/c2ccc(S(=O)(=O)Nc3ccccn3)cc2)ccc1O` [Sulfasalazine] the figure was 1.46.
The same measure, in the same setting: with `C1CCC(C(CC2CCCCN2)C2CCCCC2)CC1` (stereo not given) [Perhexiline maleate] the figure was 0.438; with `C[C@@](Cc1ccc(O)c(O)c1)(NN)C(=O)O` [Carbidopa], -0.705.
Same read-out and setting: with `Clc1cc(Cl)c(OCC#CI)cc1Cl` [Haloprogin] the figure was -0.949; with `CCN(CC)C(=S)SSC(=S)N(CC)CC` [Disulfiram], 0.0194.
Turning to `CNCCCC12CCC(c3ccccc31)c1ccccc12` [Maprotiline hydrochloride], the “whole-cell filipin (z-score)” value was determined as 1.4.
Still for that read-out and setting: with `CCC[C@H](N[C@@H](C)C(=O)N1[C@H](C(=O)O)C[C@@H]2CCCC[C@@H]21)C(=O)OCC` [Perindopril] the figure was -0.4; with `CN1[C@@H]2CC[C@H]1C[C@@H](OC(=O)c1c[nH]c3ccccc13)C2` [Tropisetron HCl], -0.504.
On the same count and under the same terms, with `O=C1NCCN1CCN1CCC(c2cn(-c3ccc(F)cc3)c3ccc(Cl)cc23)CC1` [Sertindole] the figure was -0.48.
Same read-out and setting: with `Cc1cc2c(s1)Nc1ccccc1N=C2N1CCN(C)CC1` [Olanzapine] the figure was 0.311.
For the compound `CC(C)(C)CC(C)(C)c1ccc(OCCOCC[N+](C)(C)Cc2ccccc2)cc1` [Benzethonium chloride], the “whole-cell filipin (z-score)” value was -0.53.
For the compound `N=C(N)c1ccc(OCCCCCOc2ccc(C(=N)N)cc2)cc1` [Pentamidine isethionate], the “whole-cell filipin (z-score)” value was -0.57.
Still for that read-out and setting: with `C=C(NC(=O)C(=C)NC(=O)c1csc(C2=N[C@@H]3c4csc(n4)[C@H]4NC(=O)c5csc(n5)[C@H]([C@](C)(O)[C@@H](C)O)NC(=O)[C@H]5CSC(=N5)/C(=C/C)NC(=O)[C@H]([C@@H](C)O)NC(=O)c5csc(n5)[C@]3(CC2)NC(=O)[C@H](C)NC(=O)C(=C)NC(=O)[C@H](C)NC(=O)[C@H]([C@@H](C)CC)N[C@@H]2C=Cc3c([C@H](C)O)cc(nc3[C@H]2O)C(=O)O[C@@H]4C)n1)C(N)=O` [Thiostrepton] the figure was -0.786; with `CC(C)NNC(=O)c1ccncc1` [Iproniazide phosphate], -0.228.
For the compound `CC(NCCC(c1ccccc1)c1ccccc1)c1ccccc1` (stereo not given) [Fendiline hydrochloride], the “whole-cell filipin (z-score)” value was determined as 0.948.
Still for that read-out and setting: with `CN[C@H]1CC[C@@H](c2ccc(Cl)c(Cl)c2)c2ccccc21` [Sertraline] the figure was 0.938.
On to `CC(=O)c1ccc2c(c1)N(CCCN1CCC(CCO)CC1)c1ccccc1S2` [Piperacetazine], for which the “whole-cell filipin (z-score)” value was 1.35.
On to `CC(C(=O)O)c1ccc(C(=O)c2cccs2)cc1` (stereo not given) [Suprofen], for which the “whole-cell filipin (z-score)” value amounted to 0.84.
The same measure, in the same setting: with `CCOC(=O)[N-]c1c[n+](N2CCOCC2)no1` [Molsidomine] the figure was -0.136.
On the same count and under the same terms, with `Fc1ccc([C@@H]2CCNC[C@H]2COc2ccc3c(c2)OCO3)cc1` [Paroxetine Hydrochloride] the figure was -0.28; with `CC(C)n1c(/C=C/C(O)CC(O)CC(=O)O)c(-c2ccc(F)cc2)c2ccccc21` (stereo not given) [Fluvastatin sodium salt], -0.754.
In the case of `COc1ccccc1N1CCN(CCCNc2cc(=O)n(C)c(=O)n2C)CC1` [Urapidil hydrochloride], the “whole-cell filipin (z-score)” value was found to be 0.116.
The same measure, in the same setting: then `Cc1c(N)c(=O)n(-c2ccccc2)n1C` [Ampyrone], with -1.26; and `NC(Cc1cc(I)c(Oc2cc(I)c(O)c(I)c2)c(I)c1)C(=O)O` (stereo not given) [Thyroxine (L)], with -0.619.

The values above are taken from the supplement of paper PMC6607015.
